In PubChem BioAssay AID1159580 (chemical genetic matrix, 2015):
The whole screen tested about 5,500 compounds, of which about 2,000 (36%) were called active. Roughly 18% stayed inconclusive and do not appear here. Rule as the data show it: active = normalized growth mostly below about 0.91 (no sharp cut-off); inconclusive = no clear call, values can overlap the other calls; inactive = mostly above about 0.92. Some of the results follow.

Assay: chemical genetic growth profiling, strain panel (AID 1159580);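 also: tested at 20 µM; growth read once vehicle control cultures reached saturation at 30 °C; 1 = growth at the plate median or of vehicle wells; lower values mean less growth of the strain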
Conditions: S. cerevisiae deletion strains, growth OD

Measured: normalized growth

O=c1ccc2ccc(O)c(O)c2o1
inactive: locus YAL021C, strain ccr4, active compounds read low 1.01 | locus YAL026C, strain drs2, active compounds read low 1.01 | locus YAL030W, strain snc1, active compounds read low 1.01 | locus YAL040C, strain CLN3, active compounds read low 0.995 | locus YBL061C, strain skt5, active compounds read low 1 | locus YBR009C, strain hhf1, active compounds read low 1 | locus YBR023C, strain chs3, active compounds read low 1 | locus YBR171W, strain sec66, active compounds read low 1 | locus YBR231C, strain swc5, active compounds read low 0.98 | locus YBR279W, strain paf1, active compounds read low 1.01 | locus YCL011C, strain gbp2, active compounds read low 1.03 | locus YCL016C, strain dcc1, active compounds read low 0.996 | locus YCL061C, strain MRC1 (second series), active compounds read low 0.999 | locus YCL069W, strain vba3, active compounds read low 1.01 | locus YCR088W, strain abp1, active compounds read low 1.01 | locus YDL005C, strain med2, active compounds read low 1 | locus YDL040C, strain nat1, active compounds read low 1.01 | locus YDR001C, strain nth1, active compounds read low 1.02 | locus YDR069C, strain doa4, active compounds read low 0.982 | locus YDR137W, strain rgp1, active compounds read low 0.982 | locus YDR150W, strain NUM1, active compounds read low 0.998 | locus YDR159W, strain sac3, active compounds read low 0.966 | locus YDR195W, strain ref2 0.989 | locus YDR297W, strain sur2, active compounds read low 1 | locus YDR334W, strain swr1, active compounds read low 1.01 | locus YDR335W, strain msn5, active compounds read low 1.02 | locus YDR363W, strain ESC2, active compounds read low 0.961 | locus YDR392W, strain spt3, active compounds read low 0.934 | locus YEL003W, strain gim4, active compounds read low 1 | locus YEL037C, strain rad23, active compounds read low 1.01 | locus YEL061C, strain CIN8 (second series), active compounds read low 1.01 | locus YER002W, strain NOP16, active compounds read low 0.996 | locus YER015W, strain faa2, active compounds read low 0.999 | locus YER016W, strain bim1, active compounds read low 1.02 | locus YER111C, strain swi4, active compounds read low 0.999 | locus YER155C, strain BEM2 (second series), active compounds read low 1 | locus YFR010W, strain ubp6, active compounds read low 1.01 | locus YGL167C, strain pmr1, active compounds read low 1.01 | locus YGL173C, strain kem1, active compounds read low 1 | locus YGL227W, strain vid30, active compounds read low 1.01 | locus YGL240W, strain doc1, active compounds read low 0.986 | locus YGL253W, strain hxk2, active compounds read low 1.03 | locus YGR078C, strain PAC10, active compounds read low 0.994 | locus YGR229C, strain SMI1, active compounds read low 1.03 | locus YHR013C, strain ard1, active compounds read low 0.997 | locus YHR027C, strain rpn1, active compounds read low 1 | locus YHR030C, strain SLT2, active compounds read low 0.98 | locus YHR079C, strain IRE1, active compounds read low 0.96 | locus YHR142W, strain chs7, active compounds read low 1.05 | locus YJL092W, strain hpr5, active compounds read low 1.01 | locus YJL095W, strain BCK1 (second series), active compounds read low 1 | locus YJL095W, strain BCK1, active compounds read low 0.978 | locus YJL115W, strain asf1, active compounds read low 1.01 | locus YJL129C, strain trk1, active compounds read low 0.999 | locus YJL154C, strain vps35, active compounds read low 1.01 | locus YJL164C, strain tpk1, active compounds read low 1 | locus YJL166W, strain qcr8, active compounds read low 1.02 | locus YJL187C, strain SWE1, active compounds read low 1.02 | locus YJR066W, strain TOR1, active compounds read low 0.924 | locus YJR075W, strain HOC1, active compounds read low 1.05 | locus YKL160W, strain elf1, active compounds read low 1 | locus YKR026C, strain gcn3, active compounds read low 1.01 | locus YKR091W, strain srl3, active compounds read low 1.01 | locus YLL001W, strain dnm1, active compounds read low 0.996 | locus YLL026W, active compounds read low 1 | locus YLL041C, strain sdh2, active compounds read low 1.01 | locus YLR027C, strain aat2, active compounds read low 0.993 | locus YLR113W, strain HOG1, active compounds read low 1.01 | locus YLR221C, strain rsa3, active compounds read low 0.991 | locus YLR258W, strain gsy2, active compounds read low 1.01 | locus YLR262C, strain YPT6 (second series), active compounds read low 1.02 | locus YLR320W, strain mms22, active compounds read low 1.01 | locus YLR342W, strain FKS1, active compounds read low 1.01 | locus YLR357W, strain rsc2, active compounds read low 1 | locus YLR370C, strain arc18, active compounds read low 1.01 | locus YLR384C, strain iki3, active compounds read low 0.981 | locus YML120C, strain ndi1, active compounds read low 1 | locus YMR058W, strain fet3, active compounds read low 1.01 | locus YMR125W, strain sto1, active compounds read low 1 | locus YMR129W, active compounds read low 1.01 | locus YMR205C, strain PFK2, active compounds read low 1.01 | locus YMR231W, strain pep5, active compounds read low 0.998 | locus YMR307W, strain GAS1, active compounds read low 1.03 | locus YNL071W, strain lat1, active compounds read low 1.02 | locus YNL153C, strain GIM3, active compounds read low 1.2 | locus YNL175C, strain NOP13, active compounds read low 0.974 | locus YNL183C, strain NPR1, active compounds read low 0.94 | locus YNL197C, strain WHI3, active compounds read low 0.979 | locus YNL209W, strain ssb2, active compounds read low 0.994 | locus YNL224C, strain SQS1, active compounds read low 0.99 | locus YNL248C, strain rpa49, active compounds read low 1.04 | locus YNL322C, strain KRE1 (second series), active compounds read low 0.994 | locus YNR049C, strain mso1, active compounds read low 0.999 | locus YOR001W, strain rrp6, active compounds read low 0.979 | locus YOR070C, strain gyp1, active compounds read low 0.991 | locus YOR080W, strain dia2, active compounds read low 0.986 | locus YOR083W, strain WHI5 (second series), active compounds read low 1.02 | locus YOR083W, strain WHI5, active compounds read low 0.999 | locus YOR106W, strain vam3, active compounds read low 0.99 | locus YOR231W, strain MKK1, active compounds read low 0.966 | locus YOR265W, strain rbl2, active compounds read low 1.01 | locus YOR270C, strain vph1, active compounds read low 1 | locus YOR290C, strain snf2, active compounds read low 0.98 | locus YPL051W, strain arl3, active compounds read low 1 | locus YPL078C, strain atp4, active compounds read low 1.01 | locus YPL106C, strain sse1, active compounds read low 0.967 | locus YPL240C, strain hsp82, active compounds read low 1.01 | locus YPL256C, strain CLN2, active compounds read low 0.989
